The panel holds about 83,000 compounds, 20% with a hit somewhere; the sample as a whole holds those more often.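 Note: values are percent growth. 100 is the growth of untreated cells, values between 100 and 0 indicate rising inhibition; between -100 and 0 indicates cell death.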 Values without a mark were called inactive. Active and inactive are the calls of the source. Rule for the calls: active = growth percent below 10; inactive = the rest.
Test system: HL-60(TB) leukemia
Experiment: NCI-60 one-dose screen, 48 h (100 = growth as untreated, 0 = no growth, -100 = all killed)
Details: 10 µM unless noted

| Compound | growth |
| --- | --- |
| CC1=C([Se]CC(OC(=O)[C@@H](CO)NC(=O)OC(C)(C)C)C(=O)NCCCCCC(=O)OCc2ccccc2)C(=O)c2ccccc2C1=O (some centres undefined) | -32.9% (active) |
| Cc1ncc(C(=O)Nc2ccc(CN3CCN(C)CC3)c(C(F)(F)F)c2)cc1C#Cc1cncc2ncccc12 | 41.7% |
| Cc1cc(NCCN(C(C)C)C(C)C)nc(/N=C(\N)Nc2ccc(Cl)c(C(F)(F)F)c2)n1 | -87.9% (active) |
| Fc1ccc(Nc2nc(Nc3ccc(-c4nc5ccccc5[nH]4)cc3)nc(N3CCCC3)n2)cc1 | 5.97% (active) |
| O=C(COc1ccc(-c2nc3cc(Cl)c(Cl)cc3[nH]2)cc1)N=Nc1c(O)[nH]c2ccccc12 | 68.5% |
| Cc1c(C(N)=O)sc2nc(C)n(/N=c3\scc(-c4ccccc4)n3Cc3ccccc3)c(=O)c12 | -35.8% (active) |
| N=C(N)c1ccc(-c2ccc(-c3ccc(F)cc3)s2)nc1 | -28% (active) |
| Clc1ccccc1-c1nc2ccccc2[nH]1 | 74.4% |
| O=C(Cc1ccc(F)cc1)c1ccccc1 | 108% |
| CCOC(=O)c1csc(NC(=O)COc2cccc(/C=C3\Oc4cc(OC)ccc4C3=O)c2)n1 | 61.3% |
| Cc1ccc(-c2nnc(SCc3nc(N)nc(Nc4ccccc4F)n3)n2-c2ccccc2)cc1 | -21.3% (active) |
| CCCCn1c(=O)c2c(nc3n2CCCN3CCc2ccc(OCC(=O)NCCN(CC)CC)cc2)n(CCCC)c1=O | 67.3% |
| CCN(CC)c1ccc(C2CC(c3cc(OC)c(OC)c(OC)c3)=NN2)cc1 (centres undefined) | -35.1% (active) |
| NS(=O)(=O)c1ccc(N2N=C(c3ccc(Br)cc3)CC2c2cn(-c3ccccc3)nc2-c2ccc(Cl)cc2)cc1 (centres undefined) | 89.6% |
| Clc1nnc2c3ccccc3ccn12 | 92.6% |
| CSc1ccc(Cl)c(C(=O)Nc2sccc2C(N)=O)c1 | 91.3% |
| COc1cc(-c2cc(-c3ccc(Nc4ncnc5cc(Cl)ccc45)cc3)nc(N3CCN(C)CC3)n2)cc(OC)c1OC | 76.4% |
| O=C(/C=C/c1ccc(Cl)cc1)c1ccc(Nc2ccnc3cc(Cl)ccc23)cc1 | 23.2% |
| COc1cc(/C=C/C(=O)c2ccc(Cl)cc2)cc(CN2CCCCC2)c1O | 94.2% |
| O=C(Cc1ccccc1)C(F)(F)F | 95% |
| COc1cc(-c2ccc3cc(OC)c(OC)c(OC)c3c2)cc(OC)c1OC | 67.4% |
| CCCC1OC(c2ccco2)OCC1CC (centres undefined) | 102% |
| CC1=CC(=O)CC(C)(C)[C@@]1(O)/C=C/[C@@H](C)O | 110% |

| Compound | growth |
| --- | --- |
| COc1ccc(C(Cn2ccnc2)Sc2ccc(Cl)c(Cl)c2)cc1 (centres undefined) | 70.7% |
| CC1=NNC(=O)C1C (centres undefined) | 124% |
| NS(=O)(=O)c1cc(Br)c2c(c1)S(=O)(=O)NCN2 | 71.2% |
| O=C1Nc2cc(-c3ccc(NC(=O)C4CC4)cc3)ccc2/C1=C/c1ccc[nH]1 | 100% |
| COc1ccc(C(O)c2cc3c(N)c(C(=O)Nc4cccc5ccccc45)sc3nc2C)cc1 (centres undefined) | -1.39% (active) |
| CCc1ccc(CCC(=O)Nc2ncc(Cc3cc(Cl)ccc3Cl)s2)o1 | -44.5% (active) |
| NCCNc1nc2ccccc2c2c(=O)c3cc(F)ccc3sc12 | 62.8% |
| CC(=O)N(C)c1ccc(Nc2ccc(Nc3ccc(N(C)C(C)=O)cc3)c3c2C(=O)c2ccccc2C3=O)cc1 | 77% |
| COc1cc(OC)c(/C=C/C(=O)c2c(O)cc(OC)c(C3CCN(C)CC3)c2OC)c(OC)c1 | -35.6% (active) |
| CCOC(=O)c1ccc2c(c1)nc(-c1ccc(OCc3ccccc3)c(OC)c1)n2-c1cc(C(C)(C)C)[nH]n1 | 81.6% |
| O=C(NCc1ccc(F)cc1)C1CN(c2ccc(Cl)cc2)N(c2ccc(Cl)cc2)C1=O (centres undefined) | 43.6% |
| Fc1ccc2c(CN3CCO[C@H](COc4cccc(Cl)c4)C3)c[nH]c2c1 | 27.1% |
| C=C(C)[C@H]1CC/C(C)=C/CC[C@]2(C)O[C@H]2CC/C(COC(C)=O)=C\C1=O | 117% |
| COc1ccc(/C=N/NC(N)=S)c(OC)n1 | 93.4% |
| O=C1CCC/C=C\C[C@H]2C=CC(=O)/C2=C/C[C@H](CCc2cccc(C(F)(F)F)c2)O1 | -25.5% (active) |
| Cc1cccc(C)c1Nc1nnc(-c2ccc(F)cc2)o1 | 99.9% |
| CC(=O)c1ccc(N=C(C#N)C2=C(O)c3ccccc3C2=O)cc1 | 86.2% |
| CCN1C(=O)N(c2ccccc2)C2NC(=S)N(/N=C/C=C/c3ccccc3OC)C21 (centres undefined) | -44.9% (active) |
| CSC1=C(N)C(=O)c2[nH]cc(CO)c2C1=N | -28.1% (active) |
| CCCCC(=O)Nc1c(C(=O)Nc2ccccc2)sc2nc3c(cc12)C(OC(=O)CCCC)CCC3 (centres undefined) | 99.3% |
| O=C(Nc1ccc(Br)cc1)Nc1cccc(Br)c1 | 5.54% (active) |
| S=C1CCCC(=S)N1 | 101% |
| COc1ccc(-c2nc3sc(C4CC4)nn3c2/C=C2/C(=O)Nc3ccc(OC)cc32)cc1 | 97% |

| Compound | growth |
| --- | --- |
| O=C(N/N=c1/ccoc2cccnc12)N1CCN(c2ncccn2)CC1 | 44.2% |
| COc1cc2c(Nc3ccc(-c4ccc(N)cc4)cc3)ncnc2c(OC)c1OC | 11.7% |
| CC(C)C1=NOC(=O)C1=Cc1cn(-c2ccccc2)nc1-c1ccccc1 | -45.2% (active) |
| CCN(CC)CCCNC(=O)c1ccc(N)cc1 | 76.5% |
| NC(CS/C(Cl)=C/Cl)C(=O)O (centres undefined) | 86.9% |
| CCOC(=O)c1noc2c1CCc1c-2cn(Cc2ccc(OC)cc2)c1-c1cc(OC)c(OC)c(OC)c1 | -25.5% (active) |
| COc1cc(C2C3=C(COC3=O)N(CCO)c3cc4c(cc32)CCC4)cc(OC)c1O (centres undefined) | -8.61% (active) |
| Cc1ccc(NC(=O)c2sc3nc4c(cc3c2N)C(=O)CCC4)cc1 | 110% |
| O=C(NCc1ccc(Cn2c(=O)sn(-c3ccccc3)c2=O)cc1)OCc1ccc2c(Br)cc(Br)c(O)c2n1 | -41.3% (active) |
| Cc1csc(-c2ccc3c(c2)COC3(CCCN(C)C)c2ccc(F)cc2)c1 (centres undefined) | -47.9% (active) |
| O=C1C=CC(O)=CC1=P(c1ccccc1)(c1ccccc1)c1ccccc1 | 97.8% |
| Oc1ccc(O)c(-c2ccccc2)c1 | 35.4% |
| COS(=O)(=O)c1ccc(Br)cc1 | 122% |
| COc1ccc(-c2cn3c(C(=O)Nc4ccccc4Cl)c(-c4ccccc4)c4c3n2CCCC4)cc1 | 83.4% |
| C#CC(F)(F)[C@]1(O)CC[C@H]2[C@@H]3CCC4=CC(=O)CCC4=C3[C@@H](c3ccc(C(C)=O)cc3)C[C@@]21C | -62.6% (active) |
| Cc1ccc(-c2c(-c3ccccc3)c(=O)oc3ccc(C)cc23)cc1 | 87% |
| CCN(CCCNC(=O)Cc1cc(=O)oc2cc(N(C)C)ccc12)CCNc1ccnc2cc(Cl)ccc12 | 76.6% |
| Cc1ccc(S(=O)(=O)N2CCCC2CO)cc1 (centres undefined) | 97.7% |
| CCC/C(=N/NC(N)=O)c1ccco1 | 76.8% |
| Cc1nc(N)nc2c1CCC(Nc1ccccc1)S2 (centres undefined) | 97.1% |
| S=C(Nc1ccccc1)c1ccccn1 | 107% |
| Nc1nc2c(c3cnccc13)C(c1cccc(Cl)c1)Cc1cnccc1-2 (centres undefined) | 4.89% (active) |
| O=C(c1ccc(-c2ccccc2)cc1)c1ccc([N+](=O)[O-])cc1 | 129% |

| Compound | growth |
| --- | --- |
| O=C(Nc1ccc(Br)c(Cl)c1)c1cc(F)ccc1O | -33.4% (active) |
| CC(C)(CCc1ccccn1)C(=O)CCCc1ccccn1 | 103% |
| COc1cc(CCCO)c(OC)c(OC)c1OC | 98.4% |
| C[C@H]1[C@H](C)CC[C@]2(C(=O)OCCOCCOCC[P+](c3ccccc3)(c3ccccc3)c3ccccc3)CC[C@]3(C)C(=CC[C@@H]4[C@@]5(C)CC[C@H](OC(=O)C(Cl)Cl)C(C)(C)[C@@H]5CC[C@]43C)[C@H]12 | -48.3% (active) |
| COC(=O)CC1=C(C)/C(=C/c2[nH]c(-c3ccc[nH]3)cc2OC)N=C1C | -29.2% (active) |
| Cc1ccc(C(=O)c2ccccc2)c(C)c1 | 115% |
| COc1cc2c(cc1OC)-c1c(oc3c4c(ccc3c1=O)OC(C)(C)C=C4)CO2 | 46.4% |
| Nc1ccc2c(c1)Cc1cc(N)c(N)cc1-2 | 78.1% |
| CSc1cnc2ccccc2n1 | 90.3% |
| COc1cccc(C(=O)NC(c2ccc(C)cc2)c2cc(Cl)c3cccnc3c2O)c1 (centres undefined) | 4.15% (active) |
| Oc1ccc(CN2CCC(N3CCOCC3)CC2)c2cccnc12 | 34.4% |
| COc1cc(/C=N/NC(=O)c2cnn3c2NC(c2ccccc2)C3)ccc1OCc1ccccc1 (centres undefined) | -0.0884% (active) |
| CC1(C)N=C(N)N=C(N)N1c1cccc(Br)c1 | 33.9% |
| NC1[C@H](c2c[nH]c3ccccc23)c2c([nH]c3ccccc23)[C@H]1c1c[nH]c2ccccc12 (some centres undefined) | 119% |
| Cc1c(C(=O)Nc2nc3ccccc3[nH]2)cnn1-c1ccccn1 | 58.5% |
| NC(=S)N/N=C/c1cc(-c2cccc(N)c2)ccn1 | -12% (active) |
| COc1ccc2nc(-c3ccc(Cl)cc3)cc(-c3nnc(SC/C(=N/O)c4ccccc4)o3)c2c1 | 82% |
| C=CCN(/C=C1/C(=O)O[C@H](COC)[C@@]2(C)C1=C(O)C(=O)C1=C2[C@H](OC(C)=O)C[C@]2(C)C(=O)CC[C@@H]12)CC=C | 5.66% (active) |
| O=C(Nc1ccc(Cl)c(Cl)c1)O/N=C\c1c(Cl)ccc([N+](=O)[O-])c1Cl | -61.4% (active) |
| CCOC(=O)NC1=NCC(C)(C)S1 | 67.9% |

Reference: PubChem BioAssay (NCI)
